Source: PubChem
gsp antagonist: gsp mutant antagonism; Potency, µM (top dose mostly 76.9 µM), most hits filed as inhibitors; 0.4% of 340,000 active; AID 624288; gsp-mutant cells, cAMP HTRF, 30 min; calls by dose curve; cell line not stated here;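 note: intracellular cAMP measured with PDE inhibitor Ro 20-1724 present during compound exposure; nearly all actives have a fitted effect of over 65% in size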
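Cells in G418 medium, seeded 16-24 h, 37C; buffer exchange to DPBS + 1 mM CaCl2, 0.5 mM MgCl2, 0.05% BSA; cpds in DMSO + […] (300 uM stock), 30 min 37C; HTRF cAMP detection.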
FUS suppressor: suppressors of FUS proteinopathy in yeast; S. cerevisiae FUS-expressing, growth rescue, OD600, 24 h; Potency, µM (doses to about 76.6 µM), actives largely listed as activators; 0.24% of 390,000 active; note: nearly all actives have a fitted effect of over 55% in size
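Cultures pregrown in 2.5% raffinose medium are shifted to minimal medium containing 2% galactose to express toxic FUS. Compounds are tested at several concentrations. After 24hr at 30C, growth is quantified at 600 nm absorbance.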
Mito fusion act: blocks mitochondrial division or promotes mitochondrial fusion; S. cerevisiae fusion-defective mutant growth rescue, CellTiterGlo 48 h; Potency, µM (titrated, usually from 46.1 µM), hits mostly activators; AID 485298; 0.23% of 320,000 active; note: nearly all actives have a fitted effect of over 45% in size
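Read-out: ATP-based luminescence (CellTiterGlo, 10 min ambient) reporting growth of fusion-defective ts yeast after 48 hours at 37C on glycerol/ethanol YPEG medium in the presence of compound.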
gsp agonist: activates gsp, the McCune-Albright syndrome mutation; gsp mutant cells, cAMP HTRF, 30 min; Potency, µM (top dose mostly 76.9 µM), most hits filed as activators; 0.13% of 340,000 active; AID 624287; active = well fitted activation curve with a large enough effect; inconclusive = small, poorly fitted or top-dose-only effect, or another doubt; inactive = no such curve, though single readings can be large or run the other way; cell line not stated here;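 note: phosphodiesterase inhibitor Ro 20-1724 added with compounds to block cAMP breakdown; nearly all actives have a fitted effect of over 60% in size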
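Cells stably selected in G418 were plated at 2000/well, grown 16-24 hr, then given compounds in DMSO with the PDE inhibitor […] (300 uM solution added) for 30 min at 37C; cAMP was read by HTRF.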
ALOX12 inh: inhibitors of human 12S-lipoxygenase ALOX12 | P18054 | purified 12hLO, xylenol orange hydroperoxide absorbance | Potency, µM (highest dose often 108 µM), actives largely listed as inhibitors | 1.1% of 580,000 active | AID 1671190
Target sequence (P18054 whole entry, looked up): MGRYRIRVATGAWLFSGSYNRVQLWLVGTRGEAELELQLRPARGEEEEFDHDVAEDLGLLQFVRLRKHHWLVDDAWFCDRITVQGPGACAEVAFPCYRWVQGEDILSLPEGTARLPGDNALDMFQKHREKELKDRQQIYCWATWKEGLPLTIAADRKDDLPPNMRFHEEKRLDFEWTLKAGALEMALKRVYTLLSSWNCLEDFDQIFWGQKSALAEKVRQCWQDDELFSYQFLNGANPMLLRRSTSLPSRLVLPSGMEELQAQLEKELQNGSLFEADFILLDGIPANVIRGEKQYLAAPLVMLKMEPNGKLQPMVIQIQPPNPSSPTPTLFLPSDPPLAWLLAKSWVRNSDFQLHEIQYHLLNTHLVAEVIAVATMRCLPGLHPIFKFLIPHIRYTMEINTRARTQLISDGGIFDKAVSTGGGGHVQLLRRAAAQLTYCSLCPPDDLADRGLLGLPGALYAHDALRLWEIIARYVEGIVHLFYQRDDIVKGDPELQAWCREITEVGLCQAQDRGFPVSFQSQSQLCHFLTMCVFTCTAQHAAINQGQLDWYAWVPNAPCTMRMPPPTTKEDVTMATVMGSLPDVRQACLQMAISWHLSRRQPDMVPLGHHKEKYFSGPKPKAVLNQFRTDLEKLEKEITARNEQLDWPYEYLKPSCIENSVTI
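Purified human 12hLO at 150 nM in 25 mM Hepes, 0.01% Triton X-100, pH 7.0, preincubated 15 min at room temperature with compound. Reaction started with 40 uM arachidonic acid, 30 min at room temperature. Hydroperoxide measured by Fe-xylenol orange, 573/405 nm absorbance ratio.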
Each line names hits and unclear results; the compound was inactive in the other large screens. Compounds with a hit are over-represented: about 1.6% of the library has one in this group of screens. Unless noted, calls come from the whole dose curve; as a rule, active = well fitted curve in the direction sought with a large enough effect; inconclusive = small, poorly fitted or top-dose-only effect, or another doubt; inactive = no such curve, though single readings can be large; an effect the other way counts as inactive or inconclusive.

COc1ccc(C(CC(=O)c2ccc(C)cc2)Sc2ccccc2N)cc1 (configuration not stated)	ALOX12 inh 50.1µM (no result: gsp antagonist, Mito fusion act)
CCCn1c(=O)[nH]c(=O)c2c1nc(-c1ccc3ccccc3c1)n2CCN1CCOCC1	none (no result: gsp antagonist, FUS suppressor, Mito fusion act, gsp agonist)
CC(C)c1nc2c(c(-c3ccc(O)cc3)n1)CCN(Cc1ccccn1)CC2	none (no result: gsp antagonist, FUS suppressor, Mito fusion act, gsp agonist)
Cc1ccc(C)c(NC(=S)N/N=C2/CCCCc3ccccc32)c1	Mito fusion act inconclusive, ALOX12 inh 50.1µM
CC1=NN(c2ccccc2)C(=O)C1=Cc1ccccc1	gsp agonist inconclusive, ALOX12 inh inconclusive (no result: gsp antagonist, Mito fusion act)
Cc1ccc(S(=O)(=O)NC2CC2)cc1C(=O)OCc1nc2ccccc2nc1C	none (no result: gsp antagonist, FUS suppressor, Mito fusion act, gsp agonist)
Cc1cc2ncc(C(=O)NC3CCCCC3)cn2n1	none (no result: gsp antagonist, FUS suppressor, Mito fusion act, gsp agonist)
CC(=O)n1cc(N(C(=O)CCl)c2ccc([N+](=O)[O-])cc2)c2ccccc21	gsp antagonist inconclusive, ALOX12 inh inconclusive
COc1cccc(NC(=O)CN2C(=O)NC(c3ccc(C)cc3)C3=C2COC3=O)c1 (configuration not stated)	none (no result: gsp antagonist, FUS suppressor, Mito fusion act, gsp agonist)
COc1ccc(OCC(=O)N/N=C2\CCCCc3ccccc32)cc1	none
CC1(C)CC(NC(=S)NCc2ccc(F)cc2)CC(C)(C)N1	none (no result: gsp antagonist, FUS suppressor, Mito fusion act, gsp agonist)
O=C(CNC(=O)c1ccccc1Cl)N/N=C/c1ccc2c(c1)OCO2	none
O=C(O)c1ccc2c(c1)CC(=O)N2Cc1ccc(F)cc1	ALOX12 inh 11.2µM (no result: gsp antagonist, FUS suppressor, Mito fusion act, gsp agonist)
Cc1ccc(C(=O)CCC(=O)NC(C)C2CC3CCC2C3)cc1C (configuration not stated)	none (no result: gsp antagonist, FUS suppressor, Mito fusion act, gsp agonist)
CC(C)c1ccc(C(=O)Nc2ccc(-c3nn4cnnc4s3)cc2)cc1	none (no result: gsp antagonist, FUS suppressor, Mito fusion act, gsp agonist)
O=C(CCNC(=O)c1ccoc1)Nc1ccc(N2CCCC2)nc1	none (no result: gsp antagonist, FUS suppressor, Mito fusion act, gsp agonist)
CCOc1ccc(S(=O)(=O)N(C(=O)c2ccco2)c2cc3sc(=O)oc3c3ccccc23)cc1	FUS suppressor inconclusive, ALOX12 inh 32µM
FC(F)(F)c1ccc(Cl)c(NC(=S)N/N=C/c2ccccc2Cl)c1	none
CCCCCCCCCCCCCC	none (no result: gsp antagonist, FUS suppressor, Mito fusion act, gsp agonist)
CC1=NN(c2cccc(C(=O)O)c2)C(=O)/C1=C\C=C/c1ccccc1	gsp antagonist 28µM, ALOX12 inh inconclusive
CCOC(=O)C1=C(c2ccccc2)NC(N)=NC1c1ccc(OCc2ccc(C(=O)OC)cc2)cc1 (configuration not stated)	FUS suppressor 25.1µM, ALOX12 inh inconclusive
CCCCCC(=O)N1C[C@H](n2cc(COC(=O)c3ccccc3)nn2)[C@@H](O)C[C@@H]1c1ccc(C)cc1	FUS suppressor inconclusive, ALOX12 inh 39.8µM (no result: gsp antagonist, Mito fusion act)
O=Cc1ccc(OCc2cccc3ccccc23)c(Cl)c1	none (no result: gsp antagonist, FUS suppressor, Mito fusion act, gsp agonist)
CC(=O)c1c(C)[nH]c(C(=O)/C(C#N)=C\c2ccc(F)cc2)c1C	ALOX12 inh 35.5µM (no result: gsp antagonist, FUS suppressor, Mito fusion act, gsp agonist)
CCOc1ccc(/C=N/NC(=O)c2ccccc2O)cc1CN1CC2CC(C1)c1cccc(=O)n1C2 (configuration not stated)	gsp antagonist 35µM (no result: gsp agonist)
CCCN1C=C(OC(=O)c2ccc(OC)cc2)c2ccccc2S1(=O)=O	none (no result: gsp antagonist, FUS suppressor, Mito fusion act, gsp agonist)
Clc1cccc(-c2noc(-c3ccc[nH]3)n2)c1	ALOX12 inh 44.7µM (no result: gsp antagonist, FUS suppressor, Mito fusion act, gsp agonist)
O=C(CN1CCN(c2nccs2)CC1)NCc1ccc(Cl)cc1	none (no result: gsp antagonist, FUS suppressor, Mito fusion act, gsp agonist)
CC(=O)NC1(C)CCN(Cc2cnc(-c3cccc(C(F)(F)F)c3)s2)CC1	ALOX12 inh 28µM (no result: gsp antagonist, FUS suppressor, Mito fusion act, gsp agonist)
CCC(C)(C)C1CCC(=NNC(=S)Nc2ccccc2)CC1 (configuration not stated)	ALOX12 inh inconclusive
CCCCCCCCC(=O)c1c(OC)oc(C=O)cc1=O	ALOX12 inh 7.08µM (no result: gsp antagonist, Mito fusion act)
S=c1[nH]nc(COc2cccc3ccccc23)n1Cc1ccccc1	ALOX12 inh inconclusive
O=C(C1CCCN(c2ncnc3c2nc2n3CCCCC2)C1)N1CCN(c2ccccc2)CC1 (configuration not stated)	none
Cc1ccc(NS(=O)(=O)c2ccc3[nH]c4c(c3c2)CCCCCC4)cc1Cl	FUS suppressor 22.4µM, ALOX12 inh inconclusive (no result: gsp antagonist, Mito fusion act, gsp agonist)
FC(F)(F)c1ccc(Cl)c(N/N=C/C(c2ccccc2)c2ccccc2)c1	none (no result: gsp antagonist, FUS suppressor, Mito fusion act, gsp agonist)
COc1ccccc1C(=O)NNC(=S)NC(=O)c1cc(OC)c(OC)c(OC)c1	ALOX12 inh 40µM
COC(=O)[C@H]1[C@H](CO)[C@H]2Cn3c(ccc(Br)c3=O)[C@H]2N1C(=O)c1ccccn1	ALOX12 inh 0.794µM (no result: gsp antagonist, FUS suppressor, Mito fusion act, gsp agonist)
O=C(O)CCC(=O)N1N=C(c2ccccc2)CC1c1ccc(Br)cc1 (configuration not stated)	gsp antagonist 39.8µM
COc1cc(CCC(=O)Nc2ccc(Cl)c(C(F)(F)F)c2)cc(OC)c1OC	gsp agonist inconclusive (no result: FUS suppressor)
CCOc1cccc(CN2CC(Oc3ccccc3C(=O)NC3CC3)C2)c1	none (no result: gsp antagonist, FUS suppressor, Mito fusion act, gsp agonist)
O=C(NN1C(=O)c2ccccc2NC1c1ccc([N+](=O)[O-])o1)c1ccc([N+](=O)[O-])cc1 (configuration not stated)	gsp agonist 1.8µM, ALOX12 inh inconclusive
CC1(C)Cc2c(sc3nc(-c4cccs4)n(N)c(=O)c23)CO1	gsp antagonist 31.6µM
CCCCCCCCN1C(=O)[C@H](CC(=O)N2CCN(C(=O)C3CC3)CC2)C[C@@]2(C(=O)OC)CC(C)(C)CC=C12	FUS suppressor 15.8µM (no result: gsp antagonist, Mito fusion act, gsp agonist)
